Drawing on paper PMC7862700, “An all-to-all approach to the identification of sequence-specific readers for epigenetic DNA modifications on cytosine”, this text covers binding signal for 1 sequence.

Holding throughout (assay): DAPPL (digital affinity profiling via proximity ligation, sequencing); 10 mM Tris-HCl pH 7.5, 50 mM NaCl, 1 mM DTT, 4% glycerol, room temperature, 30 min; GST-TFs on glutathione beads, 16-mer random dsDNA library, 0.1% formaldehyde crosslink after washing; high values mean tight binding
One assay has as its target T1, FEV (Homo sapiens, UniProt Q99581 1-238).
T1 sequence: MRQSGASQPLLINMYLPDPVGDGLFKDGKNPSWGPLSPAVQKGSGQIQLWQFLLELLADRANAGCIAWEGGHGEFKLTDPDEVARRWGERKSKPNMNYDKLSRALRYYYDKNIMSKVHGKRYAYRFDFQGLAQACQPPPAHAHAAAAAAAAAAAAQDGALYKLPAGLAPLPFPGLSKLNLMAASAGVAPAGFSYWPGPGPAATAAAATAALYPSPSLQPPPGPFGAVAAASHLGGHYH
The following applies: protein: recombinant; tags: N-terminal GST; dsDNA, one strand shown. The method, boiled down:
(§1)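 Binding signal is each hexamer's read frequency for a factor divided by its frequency in the tag-only sample. The factors were GST-fused human transcription factors from yeast, captured on glutathione beads, DNA-barcoded and pooled with that sample. Pools were incubated with 200 nmole of a random double-stranded 16-mer DNA library in Tris/NaCl/DTT/glycerol buffer at room temperature for 30 min, then washed, crosslinked with 0.1% formaldehyde, proximity-ligated with BsaI/T4 ligase (1 h, 37 °C), PCR-amplified and sequenced on an Illumina NextSeq500.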

Another assay deals with ETV5 (Homo sapiens, UniProt P41161 1-510). The following applies: protein: recombinant; tags: N-terminal GST; dsDNA, one strand shown. The method in brief: as §1
Sequence of ETV5 (P41161 whole entry): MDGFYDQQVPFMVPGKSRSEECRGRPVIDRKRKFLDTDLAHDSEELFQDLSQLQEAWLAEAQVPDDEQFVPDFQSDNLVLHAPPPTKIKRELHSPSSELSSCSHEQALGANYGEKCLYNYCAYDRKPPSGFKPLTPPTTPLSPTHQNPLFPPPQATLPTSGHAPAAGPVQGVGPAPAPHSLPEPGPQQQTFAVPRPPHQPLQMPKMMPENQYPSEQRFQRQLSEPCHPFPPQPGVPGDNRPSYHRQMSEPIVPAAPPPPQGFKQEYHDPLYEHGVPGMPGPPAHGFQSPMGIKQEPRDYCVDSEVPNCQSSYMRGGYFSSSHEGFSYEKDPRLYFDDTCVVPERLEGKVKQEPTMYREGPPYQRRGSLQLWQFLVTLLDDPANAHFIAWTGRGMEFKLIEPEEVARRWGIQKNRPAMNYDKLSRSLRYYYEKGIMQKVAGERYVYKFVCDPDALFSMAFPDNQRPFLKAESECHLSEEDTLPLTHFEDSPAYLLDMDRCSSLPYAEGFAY
The next assay deals with HSF1 (Homo sapiens, UniProt Q00613 1-529). The following applies: protein: recombinant; tags: N-terminal GST; chain copies: 3; dsDNA, one strand shown. The method, boiled down:
as §1

In the next assay the target is T2, SPIC (Homo sapiens, UniProt Q8N5J4 1-248).
T2 sequence: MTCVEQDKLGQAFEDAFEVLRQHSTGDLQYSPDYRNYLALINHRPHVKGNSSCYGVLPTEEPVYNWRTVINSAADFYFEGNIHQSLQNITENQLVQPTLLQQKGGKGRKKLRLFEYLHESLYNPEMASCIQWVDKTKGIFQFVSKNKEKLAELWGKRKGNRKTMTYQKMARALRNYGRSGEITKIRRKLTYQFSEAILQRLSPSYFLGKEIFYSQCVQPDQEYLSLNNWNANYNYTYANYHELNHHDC
The following applies: protein: recombinant; tags: N-terminal GST; dsDNA, one strand shown. The method in brief:
as §1

The target in a further assay is ELF4 (Homo sapiens, UniProt Q99607 1-663). The following applies: protein: recombinant; tags: N-terminal GST; dsDNA, one strand shown. The method in brief: as §1
Sequence of ELF4 (Q99607 whole entry): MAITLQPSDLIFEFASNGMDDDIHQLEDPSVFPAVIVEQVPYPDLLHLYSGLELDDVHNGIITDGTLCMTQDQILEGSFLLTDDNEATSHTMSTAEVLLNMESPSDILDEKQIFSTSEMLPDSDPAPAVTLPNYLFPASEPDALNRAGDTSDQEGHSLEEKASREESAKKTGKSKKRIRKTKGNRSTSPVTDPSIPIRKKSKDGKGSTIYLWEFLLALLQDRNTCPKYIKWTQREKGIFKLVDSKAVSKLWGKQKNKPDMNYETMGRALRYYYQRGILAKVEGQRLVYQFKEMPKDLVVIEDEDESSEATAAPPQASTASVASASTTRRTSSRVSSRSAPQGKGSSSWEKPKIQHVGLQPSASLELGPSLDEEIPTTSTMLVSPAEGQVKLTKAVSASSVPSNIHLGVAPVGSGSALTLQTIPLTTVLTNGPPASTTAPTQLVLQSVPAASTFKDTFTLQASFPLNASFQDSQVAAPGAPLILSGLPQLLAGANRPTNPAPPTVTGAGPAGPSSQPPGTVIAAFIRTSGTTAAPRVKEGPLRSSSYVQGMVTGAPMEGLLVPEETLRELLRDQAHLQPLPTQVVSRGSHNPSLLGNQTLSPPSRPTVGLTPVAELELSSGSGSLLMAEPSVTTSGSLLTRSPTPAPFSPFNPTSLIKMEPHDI
Another assay has as its target T3, ELK4 (Homo sapiens, UniProt P28324-2 1-405).
T3 sequence: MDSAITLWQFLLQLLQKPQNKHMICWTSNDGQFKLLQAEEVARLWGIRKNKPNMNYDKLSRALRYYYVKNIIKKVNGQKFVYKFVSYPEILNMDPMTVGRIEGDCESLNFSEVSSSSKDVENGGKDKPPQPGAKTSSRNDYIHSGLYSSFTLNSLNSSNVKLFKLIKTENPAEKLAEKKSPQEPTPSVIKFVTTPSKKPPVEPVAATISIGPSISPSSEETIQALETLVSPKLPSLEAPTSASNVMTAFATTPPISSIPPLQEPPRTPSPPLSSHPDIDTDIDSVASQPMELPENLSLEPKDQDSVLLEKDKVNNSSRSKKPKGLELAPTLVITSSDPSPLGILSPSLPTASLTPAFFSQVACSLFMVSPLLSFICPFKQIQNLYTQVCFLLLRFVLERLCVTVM
The following applies: protein: recombinant; tags: N-terminal GST; dsDNA, one strand shown. The method in brief:
as §1

A further assay has as its target T4, ETV2 (Homo sapiens, UniProt O00321 1-342).
T4 sequence: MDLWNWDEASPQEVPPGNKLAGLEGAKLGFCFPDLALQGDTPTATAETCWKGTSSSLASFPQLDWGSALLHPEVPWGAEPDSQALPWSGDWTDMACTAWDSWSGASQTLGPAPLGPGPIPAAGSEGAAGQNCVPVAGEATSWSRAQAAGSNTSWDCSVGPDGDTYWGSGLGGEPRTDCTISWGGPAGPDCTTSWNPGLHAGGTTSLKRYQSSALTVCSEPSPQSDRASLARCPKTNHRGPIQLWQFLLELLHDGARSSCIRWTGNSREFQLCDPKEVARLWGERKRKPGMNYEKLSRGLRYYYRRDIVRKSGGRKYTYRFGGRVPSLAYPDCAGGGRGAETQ
The following applies: protein: recombinant; tags: N-terminal GST; dsDNA, one strand shown. The method in brief:
as §1

The next assay addresses T5, ELF3 (Homo sapiens, UniProt P78545 1-371).
T5 sequence: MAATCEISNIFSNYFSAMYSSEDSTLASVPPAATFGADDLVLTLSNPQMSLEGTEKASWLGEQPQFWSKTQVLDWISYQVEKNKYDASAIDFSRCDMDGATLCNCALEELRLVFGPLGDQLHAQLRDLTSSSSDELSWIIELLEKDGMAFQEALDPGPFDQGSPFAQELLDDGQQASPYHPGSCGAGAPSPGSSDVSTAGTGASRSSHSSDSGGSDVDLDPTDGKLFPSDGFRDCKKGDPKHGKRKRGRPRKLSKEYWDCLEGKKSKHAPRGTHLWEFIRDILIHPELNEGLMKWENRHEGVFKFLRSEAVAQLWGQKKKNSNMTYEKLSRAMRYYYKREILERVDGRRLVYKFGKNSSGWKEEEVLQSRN
The following applies: protein: recombinant; tags: N-terminal GST; dsDNA, one strand shown. The method, boiled down:
as §1

In a further assay the target is CRX (Homo sapiens, UniProt O43186 1-299). The following applies: protein: recombinant; tags: N-terminal GST; dsDNA, one strand shown. The method in brief:
as §1

A further assay deals with ETV1 (Homo sapiens, UniProt P50549 1-477). The following applies: protein: recombinant; tags: N-terminal GST; dsDNA, one strand shown. The method, boiled down: as §1
Sequence of ETV1 (P50549 whole entry): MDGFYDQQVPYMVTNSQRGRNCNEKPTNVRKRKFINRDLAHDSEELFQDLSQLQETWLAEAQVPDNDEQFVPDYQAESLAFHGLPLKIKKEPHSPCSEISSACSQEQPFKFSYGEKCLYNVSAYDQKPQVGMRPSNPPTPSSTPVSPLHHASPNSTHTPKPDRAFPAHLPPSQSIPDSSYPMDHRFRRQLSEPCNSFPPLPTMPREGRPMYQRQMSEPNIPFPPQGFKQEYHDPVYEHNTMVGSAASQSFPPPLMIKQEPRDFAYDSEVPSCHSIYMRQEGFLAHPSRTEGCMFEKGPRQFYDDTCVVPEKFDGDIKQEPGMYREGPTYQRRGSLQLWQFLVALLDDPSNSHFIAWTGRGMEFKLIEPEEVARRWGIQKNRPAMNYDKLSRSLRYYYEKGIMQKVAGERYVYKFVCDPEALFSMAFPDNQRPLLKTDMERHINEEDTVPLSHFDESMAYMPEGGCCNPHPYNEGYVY
Another assay concerns the target T6, ERF (Homo sapiens, UniProt P50548 1-548).
T6 sequence: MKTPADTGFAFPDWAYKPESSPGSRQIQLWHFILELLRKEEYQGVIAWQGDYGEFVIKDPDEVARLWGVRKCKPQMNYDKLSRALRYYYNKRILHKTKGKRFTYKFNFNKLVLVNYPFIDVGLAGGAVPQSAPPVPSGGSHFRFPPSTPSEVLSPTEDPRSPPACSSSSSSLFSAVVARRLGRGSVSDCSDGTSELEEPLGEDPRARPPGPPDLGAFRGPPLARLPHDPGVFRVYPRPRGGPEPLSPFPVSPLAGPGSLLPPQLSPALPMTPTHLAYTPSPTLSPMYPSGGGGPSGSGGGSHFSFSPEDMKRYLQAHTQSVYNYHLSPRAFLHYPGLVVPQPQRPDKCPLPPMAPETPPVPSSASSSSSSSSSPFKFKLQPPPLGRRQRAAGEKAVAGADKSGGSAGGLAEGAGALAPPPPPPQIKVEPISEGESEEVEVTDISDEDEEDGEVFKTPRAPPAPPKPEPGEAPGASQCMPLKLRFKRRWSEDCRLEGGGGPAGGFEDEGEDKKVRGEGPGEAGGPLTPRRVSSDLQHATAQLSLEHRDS
The following applies: protein: recombinant; tags: N-terminal GST; dsDNA, one strand shown. The method in brief:
as §1

In a further assay the target is T7, ETV3L (Homo sapiens, UniProt Q6ZN32 1-361).
T7 sequence: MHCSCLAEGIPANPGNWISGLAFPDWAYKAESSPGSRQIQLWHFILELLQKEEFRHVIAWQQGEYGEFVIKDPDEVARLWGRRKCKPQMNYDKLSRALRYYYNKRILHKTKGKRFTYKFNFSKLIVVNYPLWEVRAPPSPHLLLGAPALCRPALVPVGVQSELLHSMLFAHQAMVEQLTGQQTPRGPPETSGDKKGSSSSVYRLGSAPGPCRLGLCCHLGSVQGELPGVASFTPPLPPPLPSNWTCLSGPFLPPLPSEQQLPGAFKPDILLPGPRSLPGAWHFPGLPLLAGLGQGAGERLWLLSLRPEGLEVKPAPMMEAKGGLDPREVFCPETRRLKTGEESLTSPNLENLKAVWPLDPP
The following applies: protein: recombinant; tags: N-terminal GST; dsDNA, one strand shown. The method, boiled down: as §1

The next assay addresses T8, ETS2 (Homo sapiens, UniProt P15036 1-469).
T8 sequence: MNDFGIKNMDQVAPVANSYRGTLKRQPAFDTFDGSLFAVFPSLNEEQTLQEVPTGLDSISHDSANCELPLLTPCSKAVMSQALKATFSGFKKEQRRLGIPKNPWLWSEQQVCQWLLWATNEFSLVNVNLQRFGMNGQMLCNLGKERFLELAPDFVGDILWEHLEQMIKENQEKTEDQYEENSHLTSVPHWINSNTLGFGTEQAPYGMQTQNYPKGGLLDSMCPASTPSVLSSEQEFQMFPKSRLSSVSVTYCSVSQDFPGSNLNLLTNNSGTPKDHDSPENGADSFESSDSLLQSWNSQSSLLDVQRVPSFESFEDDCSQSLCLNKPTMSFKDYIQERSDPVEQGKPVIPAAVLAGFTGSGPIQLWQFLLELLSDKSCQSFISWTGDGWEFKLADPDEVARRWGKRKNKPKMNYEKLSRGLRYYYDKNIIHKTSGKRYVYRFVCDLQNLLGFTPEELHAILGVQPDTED
The following applies: protein: recombinant; tags: N-terminal GST; dsDNA, one strand shown. The method in brief: as §1

Another assay deals with T9, SPDEF (Homo sapiens, UniProt O95238 1-335).
T9 sequence: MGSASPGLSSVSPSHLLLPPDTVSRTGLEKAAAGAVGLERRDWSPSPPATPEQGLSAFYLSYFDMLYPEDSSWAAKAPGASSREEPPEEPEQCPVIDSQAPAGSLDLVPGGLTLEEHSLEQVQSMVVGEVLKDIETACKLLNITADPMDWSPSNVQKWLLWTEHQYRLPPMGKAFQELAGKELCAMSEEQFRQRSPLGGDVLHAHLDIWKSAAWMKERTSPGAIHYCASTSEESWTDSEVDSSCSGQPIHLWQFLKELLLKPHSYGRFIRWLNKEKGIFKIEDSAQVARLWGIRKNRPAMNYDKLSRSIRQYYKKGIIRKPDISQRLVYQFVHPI
The following applies: protein: recombinant; tags: N-terminal GST; dsDNA, one strand shown. The method in brief:
as §1

The target of the next assay is T10, ETV7 (Homo sapiens, UniProt Q9Y603 1-341).
T10 sequence: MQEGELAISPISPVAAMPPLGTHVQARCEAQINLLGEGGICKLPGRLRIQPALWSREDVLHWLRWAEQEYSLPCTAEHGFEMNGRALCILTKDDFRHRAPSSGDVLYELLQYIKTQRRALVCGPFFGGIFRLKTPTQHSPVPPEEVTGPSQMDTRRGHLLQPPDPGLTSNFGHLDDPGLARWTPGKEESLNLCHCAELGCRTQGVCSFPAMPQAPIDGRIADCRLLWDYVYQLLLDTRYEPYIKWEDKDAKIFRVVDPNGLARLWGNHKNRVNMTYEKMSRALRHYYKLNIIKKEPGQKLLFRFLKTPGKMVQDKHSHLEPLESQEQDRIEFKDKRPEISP
The following applies: protein: recombinant; tags: N-terminal GST; dsDNA, one strand shown. The method in brief: as §1

The next assay has as its target T11, ELF5 (Homo sapiens, UniProt Q9UKW6-2 1-255).
T11 sequence: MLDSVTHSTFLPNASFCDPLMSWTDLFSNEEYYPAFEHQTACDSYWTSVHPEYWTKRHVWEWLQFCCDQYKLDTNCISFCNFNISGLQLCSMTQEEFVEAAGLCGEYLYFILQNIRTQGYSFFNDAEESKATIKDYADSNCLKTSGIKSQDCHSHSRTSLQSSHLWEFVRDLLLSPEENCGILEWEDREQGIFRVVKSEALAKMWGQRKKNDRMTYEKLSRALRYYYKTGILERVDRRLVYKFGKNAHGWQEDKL
The following applies: protein: recombinant; tags: N-terminal GST; dsDNA, one strand shown. The method, boiled down: as §1

In another assay the target is T12, ETV3 (Homo sapiens, UniProt P41162-2 1-143).
T12 sequence: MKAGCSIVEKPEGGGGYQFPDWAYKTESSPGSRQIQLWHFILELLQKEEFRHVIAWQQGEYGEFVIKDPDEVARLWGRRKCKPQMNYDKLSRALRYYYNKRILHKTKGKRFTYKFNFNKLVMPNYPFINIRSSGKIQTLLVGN
The following applies: protein: recombinant; tags: N-terminal GST; dsDNA, one strand shown. The method, boiled down:
as §1

In the next assay the target is ETV6 (Homo sapiens, UniProt P41212 1-452). The following applies: protein: recombinant; tags: N-terminal GST; dsDNA, one strand shown. The method in brief: as §1
Sequence of ETV6 (P41212 whole entry): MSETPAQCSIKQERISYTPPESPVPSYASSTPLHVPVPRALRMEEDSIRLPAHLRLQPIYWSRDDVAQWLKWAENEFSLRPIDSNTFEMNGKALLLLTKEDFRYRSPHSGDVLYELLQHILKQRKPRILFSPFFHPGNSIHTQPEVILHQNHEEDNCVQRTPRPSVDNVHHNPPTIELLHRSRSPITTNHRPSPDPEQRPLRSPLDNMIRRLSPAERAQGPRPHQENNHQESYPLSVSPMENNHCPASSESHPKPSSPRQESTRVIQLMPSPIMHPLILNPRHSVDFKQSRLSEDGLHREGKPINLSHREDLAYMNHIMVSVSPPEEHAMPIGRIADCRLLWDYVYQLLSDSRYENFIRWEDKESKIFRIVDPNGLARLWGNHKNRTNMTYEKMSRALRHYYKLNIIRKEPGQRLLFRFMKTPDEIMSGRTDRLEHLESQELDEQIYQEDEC

Sequence of CRX (O43186 whole entry): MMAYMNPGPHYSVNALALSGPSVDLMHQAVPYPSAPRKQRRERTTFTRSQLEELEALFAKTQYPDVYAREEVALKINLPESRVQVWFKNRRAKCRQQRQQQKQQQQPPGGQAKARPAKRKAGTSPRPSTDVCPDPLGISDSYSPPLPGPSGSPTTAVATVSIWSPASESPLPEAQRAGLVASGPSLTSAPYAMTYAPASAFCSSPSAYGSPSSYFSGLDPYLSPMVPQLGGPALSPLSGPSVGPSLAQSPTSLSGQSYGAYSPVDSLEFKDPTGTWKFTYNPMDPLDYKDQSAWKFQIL
Sequence of HSF1 (Q00613 whole entry): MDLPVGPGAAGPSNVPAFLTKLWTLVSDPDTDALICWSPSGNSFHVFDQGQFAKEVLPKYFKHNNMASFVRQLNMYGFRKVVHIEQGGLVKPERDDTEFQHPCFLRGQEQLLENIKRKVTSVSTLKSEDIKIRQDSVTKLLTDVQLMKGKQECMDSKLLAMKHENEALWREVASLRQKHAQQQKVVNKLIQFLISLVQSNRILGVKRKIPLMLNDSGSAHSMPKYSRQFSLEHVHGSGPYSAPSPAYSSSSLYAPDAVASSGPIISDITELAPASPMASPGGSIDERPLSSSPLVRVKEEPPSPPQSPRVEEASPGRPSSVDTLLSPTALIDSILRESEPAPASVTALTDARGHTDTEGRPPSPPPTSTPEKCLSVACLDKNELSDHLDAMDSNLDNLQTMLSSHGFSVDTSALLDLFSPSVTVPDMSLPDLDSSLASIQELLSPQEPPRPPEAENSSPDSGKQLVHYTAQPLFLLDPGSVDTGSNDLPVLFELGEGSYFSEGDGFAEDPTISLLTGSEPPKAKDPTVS

In the case of CTAGGT, the binding signal in the assay with FEV was 1.07 fold enrichment (6-mer frequency, TF over GST control); with ETV5, 1.18 fold enrichment (6-mer frequency, TF over GST control); in the assay with HSF1 it was 1.19 fold enrichment (6-mer frequency, TF over GST control); with SPIC, 1.26 fold enrichment (6-mer frequency, TF over GST control); in the assay with ELF4 it was 1.12 fold enrichment (6-mer frequency, TF over GST control); with ELK4, 1.18 fold enrichment (6-mer frequency, TF over GST control). Moreover, the binding signal in the assay with ETV2 was 1.07 fold enrichment (6-mer frequency, TF over GST control); with ELF3, 1.18 fold enrichment (6-mer frequency, TF over GST control); in the assay with CRX, 1.05 fold enrichment (6-mer frequency, TF over GST control); in the assay with ETV1, 1.1 fold enrichment (6-mer frequency, TF over GST control); in the assay with ERF, 1.03 fold enrichment (6-mer frequency, TF over GST control); with ETV3L it was 1.16 fold enrichment (6-mer frequency, TF over GST control). In addition, the binding signal with ETS2 was 1.11 fold enrichment (6-mer frequency, TF over GST control); in the assay with SPDEF, 1.17 fold enrichment (6-mer frequency, TF over GST control); in the assay with ETV7, 1.1 fold enrichment (6-mer frequency, TF over GST control); with ELF5, 1.01 fold enrichment (6-mer frequency, TF over GST control); with ETV3, 1.14 fold enrichment (6-mer frequency, TF over GST control); with ETV6, 1.11 fold enrichment (6-mer frequency, TF over GST control).
